Compound activity as filed in PubChem.
Most compounds without a hit are left out; they make up all but 0.83% or so of the library.
NCOA3 inh: inhibitors of human steroid receptor coactivator 3 (SRC3); HEK293 GAL4-SRC3 luciferase reporter, luminescence; inhibition, % at 3.6 µM; 360,000 tested, 0.17% active; AID 588352;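 active = inhibition above a per-campaign cutoff, the mean of all compounds plus 3 SD, cut at about 60% in these data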;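 note: 0% = DMSO-treated cells and 100% = gossypol-treated cells at 36 µM; higher means less SRC3-driven luciferase light from the GAL4 reporter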
NCOA2 inhibitor: inhibits human steroid receptor coactivator 2. Q15596. HEK293 GAL4-SRC2 luciferase reporter, luminescence. inhibition, % at 9 µM. 370,000 tested, 0.17% active;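 active = inhibition above the mean inhibition of all tested compounds plus 3 SD, set per campaign, cut at about 52% in these data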;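 note: 0% = DMSO treated cells and 100% = cells given Gossypol at 36 µM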
SRC1 inh: inhibits human SRC1 coactivator | HEK293 GAL4-SRC1 luciferase reporter, luminescence | Q15788 | 360,000 tested, 0.12% active | AID 588354 | inhibition, % at 3.6 µM;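 active = inhibition above the campaign mean plus 3 SD, with each screening campaign given its own cutoff, cut at about 60% in these data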;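 note: 0% = DMSO treated cells and 100% = gossypol at 36 µM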
LRH-1 inv ag: NR5A2 inverse agonism in reporter assay | O00482 | HEK293T StAR-luciferase reporter, LRH-1 transfected, 24 h | inhibition, % at 3.6 µM | 360,000 tested, 0.13% active | AID 602396;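 active = inhibition above the mean inhibition of all tested compounds plus 3 SD, cut at about 73% in these data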;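 note: 0% = DMSO wells and 100% = reporter-only cells lacking LRH-1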
Gli-Sufu block: Gli-Sufu pathway antagonism; 340,000 tested, 0.74% active; inhibition, % at 5 µM; Sufu-KO-LIGHT fibroblasts, Gli luciferase reporter luminescence;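 active = inhibition above about 55%, limit read from the data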;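 note: 0% = DMSO-treated cells and 100% = wells with medium but no cells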
Gli-Sufu confirm: confirmation of Gli-SUFU pathway antagonists; inhibition, % at 5 µM; 2,500 tested, 40% active; Sufu-KO-LIGHT cells, Gli luciferase reporter, luminescence; shares compounds with Gli-Sufu block; AID 602428;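 active = mean inhibition at 5 µM reaching about 45%, limit read from the data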;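 note: plate controls were DMSO-treated cells for no effect and wells lacking cells for full effect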
SufuKO cytotox: cytotoxicity counter-screen for Gli-SUFU antagonists; 2,500 tested, 32% active; shares compounds with Gli-Sufu block; cytotoxicity, % at 5 µM; Sufu-KO-LIGHT cells cytotoxicity, ATP luminescence;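 active = mean cytotoxicity at 5 µM above about 25%, limit read from the data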;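 note: cells exposed to compound overnight for roughly 16 to 18 hours; plate controls were DMSO wells with cells for no effect and medium without cells for full effect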
Wnt3a counter: inhibits Wnt3a reporter, counter-screen for Gli-SUFU antagonists; shares compounds with Gli-Sufu block; Wnt-LIGHT cells, Wnt3a-driven luciferase reporter, luminescence; inhibition, % at 6.25 µM; 2,500 tested, 20% active;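 active = mean inhibition above about 25%, limit read from the data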
Numbers without * were called inactive; nt = no result shown.

SMILES	NCOA3 inh	NCOA2 inhibitor	SRC1 inh	LRH-1 inv ag	Gli-Sufu block	Gli-Sufu confirm	SufuKO cytotox	Wnt3a counter
O=C(Nc1cccc(C(=O)O)c1)Nc1ccc2c(c1)OCO2	-53	-87	-71	-108	-62	nt	nt	nt
CC1=C(C(=O)OCC(C)C)C(c2cccc(F)c2)N2C(=O)C(C)SC2=N1 (stereo not drawn)	8	6	-7	5	65*	11	-3	-12
CCCC(=O)OC12CCCN(C1)/C(=C/c1ccccc1)C2 (stereo not drawn)	nt	-4	nt	nt	nt	nt	nt	nt
CC(=O)[C@@]1(O)Cc2c(O)c3c(c(O)c2[C@H](O[C@H]2C[C@H](N)[C@H](O)[C@H](C)O2)C1)C(=O)c1ccccc1C3=O	-67	-51	-138	34	nt	nt	nt	nt
Cc1cccc(C(=O)Nc2cccc(C(=O)Nc3cc(C)ccn3)c2)c1	-15	nt	-8	-17	-11	nt	nt	nt
O=S(=O)(c1ccc(F)cc1)N1CCCC(CO)C1 (stereo not drawn)	11	2	12	15	52	12	2	-9
CC(C)(C)[C@H]1COC(=O)[C@H](NC(=O)OCC2c3ccccc3-c3ccccc32)C/C=C\C[C@@H](CC(=O)N(CCO)Cc2ccccc2)C(=O)N1	-4	-5	-14	-5	58*	52*	14	-40
Cc1nnsc1C(=O)Nc1ccc(S(=O)(=O)N2CCC(C)CC2)cc1	11	6	-2	-9	54	28	23	-59
CCOc1ccc(NC(=S)NNc2ccnc3cc(Cl)ccc23)cc1	-5	14	-6	-10	56*	66*	21	-31
COC(=O)C1=C(CN2CCc3ccccc32)NC(=O)NC1c1cc(C)ccc1C (stereo not drawn)	8	2	-22	11	10	nt	nt	nt
O=C(Nc1ccc2cn[nH]c2c1)c1c(Cl)cccc1Cl	6	21	-1	7	-6	nt	nt	nt
O=C(NC1CCCCN(Cc2ccc(Cl)cc2)C1=O)c1cccc([N+](=O)[O-])c1 (stereo not drawn)	nt	1	nt	nt	nt	nt	nt	nt
O=C1C(=Cc2ccc(Cl)cc2)Cc2ccccc21	nt	-1	nt	1	nt	nt	nt	nt
O=C(Nc1ccccc1)n1ccc2ccc(-c3ccc4cc[nH]c4c3)cc21	nt	-16	nt	nt	nt	nt	nt	nt
CN1CCc2nc(NC(=O)c3cccc(OC(F)F)c3)sc2C1	-18	-24	-28	-21	68*	10	11	-101
CC(C)CC(OC(=O)c1ccc(Cl)nc1)C(=O)NC1CCCC1 (stereo not drawn)	-5	-5	7	-16	56*	16	9	50*
Cc1ccc(-n2c(SCC(=O)Nc3ccc(OCc4ccccc4)cc3)nnc2-c2cnccn2)cc1	nt	3	nt	nt	nt	nt	nt	nt
CC(C)CNS(=O)(=O)/C=C/c1ccc(F)cc1CNC(=O)OC(C)(C)C	nt	-18	nt	nt	nt	nt	nt	nt
CCOCCOC(=O)c1[nH]c2c(c1C)C(=O)CC(c1cc(OC)c(OC)c(OC)c1)C2 (stereo not drawn)	11	1	26	36	7	nt	nt	nt
COc1cccc(C(=O)NCCN2CCN(c3ccc(Cl)cc3)CC2)c1	6	27	6	15	50	23	4	-38
O=[N+]([O-])c1ccc(N2CCCC2)nc1N1CCCC1	14	19	-3	48	3	nt	nt	nt
COc1cc(/C=N/NC(=O)c2ccccc2O)ccc1OC(=O)CC1SC(=O)NC1=O (stereo not drawn)	-36	-30	-28	-28	58*	7	7	-48
Cc1ccc(/C=C2\CCOC2=O)cc1	-33	-45	-57	-23	-7	nt	nt	nt
O=C(COc1ccc(Cl)cc1Cl)NC(=S)N1CCCc2ccccc21	5	-21	-1	-20	53	14	22	17
O=S(=O)(NCc1cn2ccccc2n1)c1cc(F)ccc1F	13	18	10	-21	62*	26	8	-14
SMILES	NCOA3 inh	NCOA2 inhibitor	SRC1 inh	LRH-1 inv ag	Gli-Sufu block	Gli-Sufu confirm	SufuKO cytotox	Wnt3a counter
CCN(CC)CCN(C(=O)c1cc2ccccc2cc1OC)c1nc2ccc(F)cc2s1	4	-3	-15	1	51	28	-2	-35
CCCCNCCCOc1cccc(Cl)c1Cl	1	13	5	9	62*	10	25	-53
COc1cc(CNCc2ccccn2)ccc1OCC(=O)NC1CCCCC1	5	-15	0	4	68*	9	-12	-7
COCCCNC(=O)/C(C#N)=C/c1cc(C)[nH]c1C	2	-17	-27	-4	57*	17	6	-1
Cc1ccc(NC(=O)CCN2CCN(CCO)CC2)cc1	-38	-18	-6	-11	-16	nt	nt	nt
Cn1c(=O)c2ccccc2n(Cc2ccccc2F)c1=O	-49	18	-9	-6	8	nt	nt	nt
C=CCn1c(C)cc(C(=O)CN2C(=O)NC3(CCCc4ccccc43)C2=O)c1C (stereo not drawn)	-17	-30	-14	-10	-18	nt	nt	nt
Cc1cc(C(=O)CN2C(=O)c3ccccc3S2(=O)=O)c(C)n1C(C)C	40	58*	47	38	57*	49*	12	44*
CC(C)(C)OC(=O)NCCCCCc1cn([C@@H](CO)C(=O)NCCCCCCCCCCC(=O)N2CCN(C(=O)OC(C)(C)C)CC2)nn1	72*	54*	53	48	60*	nt	nt	nt
COc1ccc(CCNC(=O)CCC(=O)Nc2ccc3nc(N4CCN(C)CC4)cc(C)c3c2)cc1OC	12	2	-24	9	51	26	20	-10
Cc1cnn(-c2ccccc2)c1NC(=O)COCc1ccccc1	nt	0	nt	nt	nt	nt	nt	nt
CC(C)COc1cccc(C(=O)Nc2ccc(S(=O)(=O)N3CCOCC3)cc2)c1	19	-12	-1	-2	5	nt	nt	nt
CN(C[C@@H](Cc1cccc2ccccc12)N(C[C@H](Cc1ccccc1)N(CCc1ccccc1)N=O)N=O)N=O	1	5	9	7	60*	7	10	-12
CCOc1ccccc1N(C)S(=O)(=O)c1ccc2c(c1)CC(C)N2C(=O)C1CC1 (stereo not drawn)	22	-43	20	8	60*	16	12	-46
O=C(CCc1nc2ccccc2c(=O)[nH]1)OCc1ccc(-c2ccccc2)cc1	-1	-6	-11	6	96*	21	4	-36
CCC1(O)C(=O)OCc2c1cc1n(c2=O)Cc2cc3c(N)cccc3nc2-1 (stereo not drawn)	80*	28	35	92*	84*	63*	49*	-83
COc1ccc(CCNC(=O)c2ccc3c(c2)OCCO3)cc1	-42	-29	-39	-76	-46	nt	nt	nt
CCOC(=O)c1c(NC(=O)COC)sc2c1CCCC2	2	4	-50	-3	7	nt	nt	nt
Cc1ccc(Cn2nnc3c2-c2ccccc2S(=O)(=O)N(C(C)(C)C)C3)cc1	nt	-10	nt	nt	nt	nt	nt	nt
